Experimental findings from PubChem BioAssay AID504832 (National Center for Advancing Translational Sciences (NCATS), 2011) are described below.

Values joined by “and” are separate entries in the source; they are usually repeats but may differ in a detail not shown here. Identical values can stand only once. About 18,000 (5.8%) of roughly 310,000 compounds were called active. Where a call stands in place of a potency, no number is given. Inconclusive results (about 22%) are left out. The sample as a whole holds a higher share of actives than the screen did. Unmarked numbers belong to inactive results. Calls follow the shape of the dose curve; as a rule, active = well fitted inhibition curve with a large enough effect; inconclusive = small, poorly fitted or top-dose-only effect, or another doubt; inactive = no such curve, though single readings can be large or run the other way.
Potency is read from the fitted curve at half-maximal effect.

A short description of this assay: Primary qHTS for delayed death inhibitors of the malarial parasite plastid, 48 hour incubation. Particulars: P. falciparum luciferase growth in erythrocytes; series mostly up to 28.7 µM. The essentials: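 Luminescence readout; reporter = integrated firefly luciferase in P. falciparum. RBC culture at 2% hematocrit, 0.1% parasitemia final, 37 C/5% CO2; decreased signal taken as growth inhibition.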
As for `COc1ccc(/C=N/Nc2nc(-c3ccc(C)cc3)c(C#N)c(=O)[nH]2)cc1`, the Potency result was “inactive”.

On to `COc1ccc(S(=O)(=O)N2CCOCC2)cc1NC(=O)CSc1cc(C)ccc1C`, for which the Potency result is “inactive”.

Consider `Cn1c(-c2ccc(C(F)(F)F)cc2)cc2onc(-c3ccccc3)c2c1=O`, for which the Potency result was “inactive”.

Turning to `CCOc1ccc(CN2CCN(Cc3ccc4cc(F)ccc4n3)CC2CCO)cc1` (centres undefined), the Potency entry is “inactive”.

`CCN1C(=NCCc2cccnc2)N[C@@H](c2ccccc2)C(C(=O)OC)=C1C`: the Potency result was “inactive”.

Consider `Cc1cc(C)cc(C(=O)NC(CC(N)=O)c2ccc(N3CCC(N4CCCCC4)CC3)c([N+](=O)[O-])c2)c1` (centres undefined), for which the Potency entry is “inactive”.

As to `O=C(NCC(=O)N1CCCCCCC1)c1ccccc1Cl`, the Potency result is “inactive”.

On to `COc1ccc(CN(C)C(=O)c2cc(-c3ccc(C)cc3C)nc3ccccc23)c(OC)c1OC`, for which the Potency was 9.28 µM (active).

As to `O=C(Cc1ccc(Br)cc1)NCCN1CCOCC1`, the activity change, negative = inhibition was 5.97% [at 0.00184 µM].

Regarding `CCOC(=O)c1sc(=NC(=O)c2ccc(Br)cc2)n(C)c1C`, the Potency entry is “inactive”.

In the case of `O=C1/C(=C/c2ccc(F)cc2)SC(=S)N1CCCC(=O)N1CCCCC1CCO` (centres undefined), the Potency is 11.7 µM (active).

For the compound `COc1ccc(/C=N/NC(=O)c2ccccc2)cc1OS(=O)(=O)c1ccccc1`, the Potency was 9.28 µM (active).

`COc1ccc(OCC(O)CN(C)C(=O)C(C)Oc2ccccc2)cc1` (centres undefined): the Potency entry is “inactive”.

As to `CC1CCCN(S(=O)(=O)c2ccc(-c3ccc(=O)[nH]n3)o2)C1` (centres undefined), the Potency result is “inactive”.

With `CC(C)c1ccc(-c2noc(C3CCCN(S(C)(=O)=O)C3)n2)cc1` (centres undefined), the Potency result is “inactive”.

Turning to `Cc1ccc(CCN2CC(C(=O)NCCc3ccccc3)CC2=O)cc1` (centres undefined), the Potency result is “inactive”.

`CSCC[C@H](NC(=O)N1CCn2c1nc1ccccc12)C(=O)NC1CCCCC1`: the Potency entry is “inactive”.

On to `O=C(CCc1nnc2ccc(NCc3ccco3)nn12)Nc1cc(F)ccc1F`, for which the Potency result is “inactive”.

Turning to `Cc1nc(NC(=O)c2ccc3c(c2)OCCO3)ccc1Br`, the Potency entry is “inactive”.

In the case of `CCOC(=O)C1CCCN(CCSc2ccc(C)cc2)C1` (centres undefined), the Potency entry was “inactive”.

With `Cc1ccc(S(=O)(=O)N2CCC(C)CC2)cc1C(=O)NCc1ccccn1`, the Potency entry was “inactive”.

Turning to `COc1cc2c(cc1OC)CN(C(=O)c1ccc(S(=O)(=O)N3CCCCCC3)cc1)CC2`, the Potency is 6.57 µM (active).

As for `O=S(=O)(NCCS(=O)(=O)N1CCN(c2ccccc2)CC1)c1ccc(F)cc1`, the Potency result was “inactive”.

Take `O=C(CN1C(=O)CCC1=O)Nc1ccc(S(=O)(=O)N2CCOCC2)cc1`: the Potency result was “inactive”.

With `CCC(C)(C)n1nnnc1C(c1ccc(OC)c(OC)c1)N1CCN(C(=O)c2ccco2)CC1` (centres undefined), the Potency entry was “inactive”.

Turning to `O=C(O)C1CCC(CNS(=O)(=O)c2ccc(Br)cc2)CC1` (centres undefined), the Potency result was “inactive”.

With `Cc1ccc(OCC(=O)NNC(=S)NCc2ccccc2)cc1`, the Potency result is “inactive”.

For `O=C1C(=O)N(CCCO)C(c2ccccc2)/C1=C(\O)c1ccc(Br)cc1` (centres undefined), the Potency result was “inactive”.

For `O=C(NCc1ccccc1)C(c1ccco1)N(C(=O)c1csnn1)c1ccccc1F` (centres undefined), the Potency result is “inactive”.

For the compound `O=C(Nc1cccc(F)c1)NC1CCCc2ccccc21` (centres undefined), the Potency result is “inactive”.

Regarding `COc1ccc(C)cc1N(CC(=O)NC(C)c1ccccc1)S(C)(=O)=O` (centres undefined), the Potency entry is “inactive”.

`COc1cc(NC(=O)C2CC(c3ccccc3O)=NO2)c(OC)cc1Cl` (centres undefined): the Potency result was “inactive”.

In the case of `C=C(C)COc1ccc(-c2n[nH]c(C)c2-c2ccccc2)c(O)c1`, the Potency is 1.85 µM (active).

For the compound `Cc1cccc(OCC(=O)NC2CC(C)(C)NC(C)(C)C2)c1`, the Potency result was “inactive”.

As to `CCCNC(=O)c1ccc(Cl)c(Cl)c1`, the Potency result is “inactive”.

Regarding `CSc1ccccc1-c1nnc(-c2ccc(Cl)cc2)o1`, the Potency entry is “inactive”.

`COc1cc2c(cc1NC(=O)CN1CCN(S(=O)(=O)c3ccc(F)cc3)CC1)oc1ccccc12`: the Potency is 10.4 µM (active).

Consider `COc1ccc(OCC(=O)Nc2cc(C)c(Cl)cc2OC)c([N+](=O)[O-])c1`, for which the Potency result is “inactive”.

Turning to `Cn1c(CC(=O)Nc2ccc(F)cc2)nnc1SCC(=O)NC1CCCCC1`, the Potency result is “inactive”.

With `Cc1c(O)c(C)c2c(c1O)C(=O)C[C@@H](c1ccccc1)O2`, the Potency was 13.1 µM (active).

Take `Cc1sc(NC(=O)C2=COCCO2)c(C#N)c1C`: the Potency entry is “inactive”.

On to `NC(=O)NC(=O)C(OC(=O)CCNS(=O)(=O)c1ccccc1)c1ccccc1` (centres undefined), for which the Potency result is “inactive”.

As to `Clc1ccc(CSc2nnc3c(n2)[nH]c2ccccc23)cc1`, the Potency is 5.22 µM (active).

In the case of `O=C(c1ccccc1)c1ccc(C(=O)N2CCN(c3ccccc3)CC2)cc1`, the Potency result was “inactive”.

For `COc1ccccc1C(=O)NC(=S)Nc1ccccc1N1CCCCC1`, the Potency result was “inactive”.

Consider `O=C(O)c1ccc2c(=O)n3c(nc2c1)/C(=C/c1ccc(OC(F)F)cc1OC(F)F)CC3`, for which the Potency entry was “inactive”.

`Oc1ccc(Br)cc1/C=N/Nc1ccccn1`: the Potency was 1.47 µM (active).

On to `CCOC(=O)Cc1ncccc1C(=O)Nc1ccc(OC)cc1`, for which the Potency is 13.1 µM (active).

As to `COc1cccc(NC(=O)c2ccccc2N(Cc2ccccc2)S(C)(=O)=O)c1`, the Potency entry is “inactive”.

As for `COc1ccc(C(=O)NNC(=O)c2cc(C)[nH]n2)cc1`, the Potency result is “inactive”.

For the compound `Cc1cc(C)n(-c2nc(C(F)(F)F)nc3ccccc23)n1`, the activity change, negative = inhibition is 31.4% [at 5.75 µM].

As for `CCOc1ccc(N(CC(=O)NCc2ccc(OC)cc2)S(=O)(=O)c2c(C)noc2C)cc1`, the Potency entry was “inactive”.

In the case of `CCOc1ccc(OCC(=O)OC(C)C(=O)NC2CCCCC2C)cc1` (centres undefined), the Potency entry was “inactive”.

As to `Cc1cccc(NC(=O)c2sc3nc(N4CCOCC4)c4c(c3c2N)CCCC4)c1`, the Potency entry was “inactive”.

As for `CC(=O)N(Cc1cc(=O)[nH]c2ccccc12)c1ccc(C)cc1C`, the Potency result is “inactive”.

For the compound `CCCCN1C(=O)/C(=C2/Sc3ccc(Cl)cc3N2CC)SC1=S`, the Potency entry is “inactive”.

On to `CCCCN(CCCC)CCC(O)c1cc2c(Cl)cc(Cl)cc2c2cc(C(F)(F)F)ccc12` (centres undefined), for which the Potency is 3.2 nM (active) and 4.1 nM (active).

Turning to `O=C(Nc1cccc(-n2cnnn2)c1)c1cccnc1`, the Potency entry is “inactive”.

With `CC1(C)CC(N2CCN(C(c3ccccc3)c3ccccc3)CC2)=CC(=[N+]2CCCCC2)C1`, the Potency was 0.415 µM (active).

For the compound `COc1ccc(C)cc1NC(=O)NCCCCc1ccccc1`, the Potency is 14.7 µM (active).

Consider `COc1ccccc1CN1CCN(C(=O)Cc2ccccc2)CC1`, for which the Potency result is “inactive”.

As for `Cc1ccc2nc(SCC(=O)N3CC(C)OC(C)C3)nc(=O)n2c1` (centres undefined), the Potency entry was “inactive”.

For the compound `CCC(C)Sc1nc2c(c(=O)[nH]c(=O)n2C)n1CC(O)COc1cccc2ccccc12` (centres undefined), the Potency was 10.4 µM (active).

For `CC(CC(=O)N1CCN(c2ccccc2)CC1)c1ccccc1` (centres undefined), the Potency entry is “inactive”.

Regarding `CCC/C(=N\O)c1c[nH]c2ccccc12`, the Potency entry is “inactive”.

Take `O=C(Nc1ccccc1)N(Cc1cccnc1)Cc1ccco1`: the Potency entry was “inactive”.

Turning to `O=C(c1c(F)cccc1F)N1CCN(c2ncc(Br)cn2)CC1`, the Potency entry was “inactive”.

Regarding `Cc1ccc(NS(=O)(=O)c2ccc3c(c2)NC(=O)CO3)cc1`, the Potency result is “inactive”.

In the case of `CC(=O)NCCC(=O)Nc1cc(S(=O)(=O)N2CCOCC2)ccc1N1CCOCC1`, the Potency result was “inactive”.

As for `COc1ccccc1-n1ccnc(SCC(=O)NC2CCCCC2)c1=O`, the Potency entry is “inactive”.

As for `O=C(Nc1ccc(NC(=O)c2ccccc2F)cc1)c1ccccc1F`, the Potency entry is “inactive”.

With `CC(C)Oc1ccc(S(=O)(=O)N2CCOCC2)cc1NC(=O)C1CSC2(C)CCC(=O)N12` (centres undefined), the Potency was 9.28 µM (active).

With `Cc1ccc(N(Cc2ccccc2O)C(=O)c2ccccc2F)cc1`, the Potency is 9.28 µM (active).

For the compound `O=C(COc1coc(CN2CCN(c3ccccc3F)CC2)cc1=O)N1CCc2ccccc21`, the Potency result is “inactive”.

With `CCOc1cc2c(cc1OCC)C(C(=O)O)C(c1ccc(OC)c(O)c1)N(C)C2=O` (centres undefined), the Potency result was “inactive”.

Take `CCN1/C(=C/C(=S)Nc2ccccc2)Sc2ccccc21`: the Potency result was “inactive”.

Consider `CC1CCCCC12NC(=O)N(CC(=O)Nc1ccc(S(=O)(=O)Nc3ncccn3)cc1)C2=O` (centres undefined), for which the Potency entry was “inactive”.

Take `CCCNC(=O)c1ccc(N2CCC3(CC2)CC(c2cccc(Br)c2)=NO3)c(NC(=O)c2ccco2)c1`: the Potency is 0.738 µM (active).

On to `O=C(/C=C\c1cn(-c2ccccc2)nc1-c1cccs1)N1CCOCC1`, for which the Potency entry was “inactive”.

As to `CCOc1ccc(S(=O)(=O)N2CCN=C2Cc2ccccc2)cc1C`, the Potency entry was “inactive”.

In the case of `CC(C)=CCN1CCN(CCCc2ccccc2)CC1CCO` (centres undefined), the Potency result was “inactive”.

For `CCOc1ccc(C(O)Cn2c(=N)n(CCN3CCCCC3)c3ccccc32)cc1` (centres undefined), the Potency is 4.65 µM (active).

As for `N#Cc1ccc(C2=CC(=O)C[C@H](c3ccc(Cl)cc3)C2)cc1`, the Potency entry is “inactive”.

For the compound `Cc1ccc(C)c(C(C)NC(=O)C2CCCO2)c1` (centres undefined), the Potency result was “inactive”.

As for `Cc1ccc(S(=O)(=O)CC(=O)NC(C)c2ccccc2)cc1` (centres undefined), the Potency result is “inactive”.

Consider `O=C(c1ccc(OC2CCN(Cc3ccccn3)CC2)cc1)N1CCCCCC1`, for which the Potency result was “inactive”.

`O=C1c2ccccc2C(=O)N1c1cccc2ccccc12`: the Potency result is “inactive”.

Consider `CCN(CC)c1ccc2c(Nc3ccccc3)c(C=O)c(=O)oc2c1`, for which the Potency entry was “inactive”.

As for `Cn1c(-c2ccccc2)c[n+]2c1CCCCC2`, the Potency entry was “inactive”.

Consider `Cc1nnc2n1N=C(c1ccccc1)CS2`, for which the activity change, negative = inhibition was 1.87% [at 0.00184 µM].

For `COc1ccccc1NC(=O)CSc1nnc(CNC(=O)c2ccccc2F)o1`, the Potency entry is “inactive”.

Regarding `Cc1nn(-c2ccccc2)c(C)c1/C=N/NC(=O)CSc1nc2ccccc2c(=O)n1-c1ccccc1`, the Potency result is “inactive”.

Regarding `O=C(O)CCCn1c(=O)c2cccn2c2ccc(F)cc21`, the Potency entry is “inactive”.

On to `O=C(c1ccccc1)N1N=C(c2ccccc2O)CC1c1ccc(Br)cc1` (centres undefined), for which the Potency is 3.7 µM (active).

With `NC(=O)c1ccc(CN2CCC(Cc3ccccc3)CC2)cc1`, the Potency entry is “inactive”.

Take `CSCC[C@H](NC(=O)N1CCn2c1nc1ccccc12)C(=O)NCc1ccc2c(c1)OCO2`: the Potency entry is “inactive”.

For the compound `CCOC(=O)C1CCN(C(=O)c2oc3ccc(S(=O)(=O)N4CCCCCC4)cc3c2C)CC1`, the Potency was 11.7 µM (active).

On to `O=C(O)c1cc2c(cc1NC(=O)c1c(F)cccc1Cl)OCCCO2`, for which the Potency result was “inactive”.

`COc1cc(/C=N/NC(=O)CNC(=O)c2ccncc2)ccc1OC(C)=O`: the Potency result was “inactive”.
